Data published in ChEMBL document CHEMBL3988442, “University of Dundee, Small-Polar-MMV Screening Library” (2021).
The campaign covered roughly 48,000 compounds. About 13,000 (27%) showed an effect of 50% or more. This is one part of the list.

Each compound was assayed on Wolbachia pipientis (assay: Anti-Wolbachia Cell-Based Screen). Settings: 5 µM.
Format: functional
Design: scale not given: in the data most compounds retested in dose-response had high values

Point of comparison: CCc1nsc(N2CCCN(C(=O)c3ccc(OC)cc3)CC2)n1, “Percent Effect” value 4.92%. Against it:
- CC(=O)NCC(=O)N1CCN(Cc2cccnc2)c2ncccc2C1 — lower, -23.25%
- O=C(Cc1ccsc1)N1CCN(CC2CC2)c2ncccc2C1.O=C(O)C(F)(F)F — lower, -24.66%
- O=C(C1CC1)N1CCN(Cc2ccncc2)c2ncccc2C1.O=C(O)C(F)(F)F.O=C(O)C(F)(F)F — higher, 97.41%
- COCC(=O)N1CCN(CC2CC2)c2ncccc2C1 — higher, 17.09%
- O=C(O)C(F)(F)F.O=C(O)CCC(=O)N1CCN(CC2CC2)c2ncccc2C1 — lower, -20.91%
- Cc1ccc2c(n1)N(C)CCN(C(=O)C1CC1)C2.O=C(O)C(F)(F)F — lower, -19.49%
- COCC(=O)N1CCN(Cc2cccnc2)c2ncccc2C1.O=C(O)C(F)(F)F.O=C(O)C(F)(F)F — higher, 107.3%
- O=C(CC1CC1)N1CCN(Cc2ccncc2)c2ncccc2C1.O=C(O)C(F)(F)F.O=C(O)C(F)(F)F — higher, 106.6%
- O=C(CC1CC1)N1CCN(Cc2cccnc2)c2ncccc2C1.O=C(O)C(F)(F)F.O=C(O)C(F)(F)F — higher, 108.8%
- CCCS(=O)(=O)N1CCC2(CC1)CCn1c(-c3cnn(C)c3)cnc12.O=C(O)C(F)(F)F — lower, -1.785%
- CC(=O)NS(=O)(=O)c1ccc2c(c1)N(C)CCC2 — lower, -0.0475%
- CN(C)C(=O)N1CCC(C(=O)N2CCOC(CC3CCCCC3)C2)CC1 (centres undefined) — lower, 1.077%
- CN(C)Cc1nnc(C2CCCN(Cc3ccc(Cl)s3)C2)n1C (centres undefined) — lower, -1.038%
- COc1ncnc2c1CCN(c1cc(C(F)(F)F)ncn1)CC2 — lower, -19.6%
- N#Cc1ccnc(N2CCC(NCCN3CCCC3)CC2)c1 — lower, 4.204%
- Cn1nnnc1SCc1cc2c(cc1Cl)OCO2 — higher, 119.1%
- Cn1c(N)nnc1SCc1cc(Br)ccc1Cl — lower, -1.725%
- Cn1cnnc1SCc1cc2c(cc1Br)OCO2 — higher, 98.1%
- Cn1cnnc1SCc1cc2c(cc1Cl)OCO2 — higher, 116.9%
- Cn1cnnc1S(=O)(=O)Cc1cc(Cl)c2c(c1)OCO2 — lower, -6.914%
- CN(Cc1cscn1)Cc1cc2c(cc1Br)OCO2 — higher, 7.123%
- CC(C)C(=O)Nc1ccc(Sc2nncn2C)c(Cl)c1 — higher, 7.85%
- Cn1nnnc1SCCNC1CCN(c2ccc3c(c2)OCO3)CC1 — lower, -18.49%
- Cn1c(N)nnc1SCc1ccc(Cl)cc1Br — lower, -13.54%
- CCCc1cc(NC(=O)c2cc(N3CCNC3=O)c(F)cc2F)n[nH]1 — lower, -4.311%
- Cc1noc(C)c1CN(C)Cc1nc(N)c2ccccc2n1 — lower, -15.35%
- Cc1noc(C)c1CN(C)c1ncnc2onc(C)c12 — higher, 10.95%
- Cc1noc(C)c1CN(C)c1ncnc2ccccc12 — higher, 85.55%
- Cc1cccc(COC[C@H]2CC[C@H]3[C@H](CCN3Cc3ccco3)O2)n1 — higher, 105.2%
- O=C(COC[C@H]1CC[C@H]2[C@H](CCN2c2ncccn2)O1)N1CCCC1.O=C(O)C(F)(F)F — lower, -10.98%
- O=C(c1ccco1)N1CC[C@@H]2O[C@H](COCC3CCOCC3)CC[C@@H]21 — lower, -18.62%
- c1coc(CN2CC[C@@H]3O[C@@H](COCC4CCOCC4)CC[C@@H]32)c1 — higher, 95.89%
- Cc1cccc(COC[C@@H]2CC[C@H]3[C@H](CCN3C(=O)CC3CC3)O2)n1.O=C(O)C(F)(F)F — lower, -1.291%
- Cc1cccc(COC[C@@H]2CC[C@H]3[C@H](CCN3Cc3ccco3)O2)n1.O=C(O)C(F)(F)F.O=C(O)C(F)(F)F — lower, -8.217%
- CN(C)C(=O)COCC1C[C@@H]2OCCN(Cc3ccco3)[C@H]2C1 (some centres undefined) — lower, -1.169%
- CN(C)C(=O)COC[C@H]1CC[C@@H]2[C@@H](CCN2Cc2ccco2)O1.O=C(O)C(F)(F)F — higher, 91.23%
- O=C(COC[C@@H]1CC[C@H]2[C@H](CCN2Cc2ccco2)O1)N1CCCC1 — higher, 94.38%
- COCCN1CC[C@@H]2O[C@@H](COCC(=O)N3CCCC3)CC[C@@H]21.O=C(O)C(F)(F)F — lower, -7.716%
- O=C(c1ccco1)N1CC[C@@H]2O[C@@H](COCC3CCOCC3)CC[C@@H]21 — lower, -0.1018%
- COCCn1cc(NC(=O)NCC2CCN(c3ccccc3)C2)cn1 (centres undefined) — higher, 6.997%
- Cc1cc(CN2CCC(c3ccnn3CCO)CC2)no1 — lower, -5.622%
- CCNc1ncc(C(=O)NCc2csc(-c3cnccn3)n2)cn1 — lower, -2.125%
- CCC1COCCN1C(=O)NCc1cccc(-c2cnn(C)c2)c1 (centres undefined) — lower, -16.85%
- Cc1ccc(CNC[C@H]2Cn3cc(-c4ccccc4)nc3CO2)cc1 — lower, -14.25%
- COc1ccc(CNC[C@H]2COCc3nc4cc(F)ccc4n32)cn1 — lower, 2.56%
- CN1C[C@@H](COCC2CC2)[C@H]2CCN(Cc3ccco3)CC[C@H]2C1=O.O=C(O)C(F)(F)F — lower, -15.86%
- O=C(O)C(F)(F)F.c1coc(CN2CC[C@H]3O[C@@H](COCC4CC4)CC[C@H]32)c1 — higher, 103.1%
- c1csc(CN2CC[C@H]3O[C@@H](COCC4CC4)CC[C@H]32)c1 — lower, -24.01%
- CCSc1nnc(N2CCN(c3ccccc3)CC2)s1 — lower, -16.68%
- CCc1nc(N)nc(N(C)Cc2nncn2CCOC)c1C — lower, -4.118%
- Cn1ccnc1CN1CCOCC(Cc2ccccn2)C1 (centres undefined) — lower, -4.289%
- CN(C)c1ccc(CC2COCCN(Cc3nccn3C)C2)nn1 (centres undefined) — higher, 107.3%
- Cn1ccnc1C1CCN(CCC2CCOC2)CC1 (centres undefined) — lower, -2.458%
- Cc1cnc(CC2COCCN(Cc3nccn3C)C2)cn1 (centres undefined) — higher, 117.2%
- Cc1noc(C)c1CN1CCN(Cc2nccn2C)C(C)C1 (centres undefined) — lower, -9.694%
- Cc1cc(-n2cccn2)ccc1CN1CCOCC(CN(C)C)C1 (centres undefined) — lower, -16.76%
- Cc1cccc(CC2COCCN(Cc3nccn3C)C2)n1 (centres undefined) — higher, 119.1%
- CCN1CCN(S(=O)(=O)N2CCc3ccccc3C2)[C@H]2CS(=O)(=O)C[C@H]21 — lower, -15.22%
